# From PubChem BioAssay (Tox21)
# Records with an inconclusive call do not appear. Where a call stands in place of a potency, no number is given. Calls of active or inactive are those of the source. Unless noted, the call rests on the fitted dose curve; in most records, active means well fitted curve in the direction sought with a large enough effect in the repeat runs; inconclusive means weak or mixed curves; inactive means no such curve, though single readings can be large; an effect the other way counts as inactive or inconclusive. Positions of bridges follow the written chain, without caps; N, C: chain ends. Residues, ends and D or L forms follow the SMILES beside them.
# Legend:
# [1] = qHTS assay for small molecule agonists of the p53 signaling pathway (AID 651631; calls by dose curve; further: nearly all actives have a fitted effect of over 15% in size; further: potency means the concentration at half of the fitted maximal effect)
# How it was run: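 Read-out is beta-lactamase FRET fluorescence measured 2 h after substrate addition at room temperature, in HCT-116 cells with a p53 response element-driven reporter exposed to compounds for 16 h at 37 °C.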
# [2] = qHTS assay for small molecules that induce genotoxicity in human embryonic kidney cells expressing luciferase-tagged ATAD5 (AID 651632); further: nearly all actives have a fitted effect of over 15% in size; further: potency means the concentration at half of the fitted maximal effect
# How it was run: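 Concentration-response screen for ATAD5 upregulation in HEK293T luciferase reporter cells; 16 hr treatment at 37C, then luminescence after 30 min with Amplite at room temperature.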
# [3] = qHTS assay for small molecule agonists of the p53 signaling pathway - cell viability (AID 651633; calls by dose curve; further: nearly all actives have a fitted effect of over 30% in size; further: potency means the concentration at half of the fitted maximal effect)
# How it was run: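 p53RE-bla cells were treated with compound for 16 hours at 37 C. Cytotoxicity was then measured as CellTiter-Glo luminescence after 30 min at room temperature.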
# [4] = qHTS assay for small molecules that induce genotoxicity in human embryonic kidney cells expressing luciferase-tagged ATAD5 - cell viability (AID 651634; calls by dose curve; further: nearly all actives have a fitted effect of over 25% in size; further: potency means the concentration at half of the fitted maximal effect)
# How it was run: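 15.5 hr compound or vehicle exposure of HEK293T cells expressing luciferase-tagged ATAD5 at 37C; live-cell protease activity is read by fluorescence after 30 min of CellTiter-Fluor.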
# [5] = qHTS assay for small molecule disruptors of the mitochondrial membrane potential - cell viability (AID 720634; calls by dose curve;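 further: human HepG2 liver cancer cells; series mostly up to about 83 µM; nearly all actives have a fitted effect of over 20% in size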)
# How it was run: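 In this qHTS format, HepG2 cells plated overnight were pinned with compound, incubated 1 hr, and assayed for ATP luminescence with CellTiter-Glo after m-MPI dye addition.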
# [6] = qHTS assay for small molecule disruptors of the mitochondrial membrane potential (AID 720635)
# How it was run: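 HepG2 cells exposed to compound 1 hr at 37C, then Mito-MPS dye 30 min. Ratio read of aggregate (540/590 nm) versus monomer (490/535 nm) fluorescence.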
# [7] = qHTS assay to test for compound auto fluorescence at 590 nm (red) in HepG2 cells (AID 720674)
# How it was run: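 Seeding: 2,000 HepG2 cells/well, MEM/10% FBS, overnight 37 C. Dosing: compound vs DMSO. Incubation: 1 hr, 37 C, 5% CO2. Read: fluorescence 540 ex/590 em, Rose Bengal sodium as red reference.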
# [8] = qHTS assay to test for compound auto fluorescence at 535 nm (green) in HepG2 cells (AID 720675)
# [9] = qHTS assay to test for compound auto fluorescence at 460 nm (blue) in HEK293 cells (AID 720678)
# How it was run: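 After cell attachment (4-5 hr, 37C), compounds were pinned onto HEK293 monolayers in 10% dialyzed FBS medium. The blue channel (405/460 nm) was read following overnight culture. Equivalency was calculated against triamterene.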
# [10] = qHTS assay to test for compound auto fluorescence at 590 nm (red) in HEK293 cells (AID 720679)
# How it was run: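 Plates of HEK293 cells (10% dialyzed FBS) are treated with 23 nL compound or DMSO vehicle after a 4-5 hr attachment period, incubated overnight at 37C, and read for red fluorescence at 540/590nm.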
SMILES,Potency [1],Potency [2],Potency [3],Potency [4],Potency [5],Potency [6],Potency [7],Potency [8],Potency [9],Potency [10]
CCCCCCCCCCCCCCCCCCOP(=O)([O-])OC1CC[N+](C)(C)CC1,inactive,inactive,inactive,inactive,inactive,inactive,inactive,inactive,inactive,inactive
COc1ccc(C(=O)Nc2ccccc2CCC2CCCCN2C)cc1 (stereo unspecified),inactive,inactive,inactive,inactive,inactive,inactive,inactive,inactive,inactive,inactive
CC(C)CN(C[C@@H](O)[C@H](Cc1ccccc1)NC(=O)O[C@H]1CO[C@H]2OCC[C@H]21)S(=O)(=O)c1ccc(N)cc1,inactive,inactive,inactive,inactive,inactive,inactive,inactive,inactive,inactive,inactive
CCC(C)(C)OC(=O)N[C@@H](Cc1c[nH]c2ccccc12)C(=O)N[C@@H](CCSC)C(=O)N[C@@H](CC(=O)O)C(=O)N[C@@H](Cc1ccccc1)C(N)=O,inactive,inactive,inactive,inactive,inactive,inactive,inactive,–,inactive,inactive
NCCCC[C@H](NC(=O)[C@@H]1CCCN1C(=O)[C@@H]1CSSC[C@H](NC(=O)CNC(=O)CNC(=O)CN)C(=O)N[C@@H](Cc2ccc(O)cc2)C(=O)N[C@@H](Cc2ccccc2)C(=O)N[C@@H](CCC(N)=O)C(=O)N[C@@H](CC(N)=O)C(=O)N1)C(=O)NCC(N)=O (H-GGGCYFQNCPKG-NH2; disulfide 4-9),inactive,inactive,inactive,inactive,inactive,inactive,inactive,inactive,inactive,inactive
OC[C@H]1O[C@@H](n2cnc3c2NC=NC[C@H]3O)C[C@@H]1O,inactive,inactive,inactive,inactive,inactive,–,inactive,inactive,inactive,inactive
CC(C)[C@H](N)C(=O)OCC(CO)OCn1cnc2c(=O)[nH]c(N)nc21 (stereo partly specified),inactive,inactive,inactive,inactive,inactive,–,inactive,inactive,inactive,inactive
N#Cc1ccc2c(c1)N(CCCN1CCC(O)CC1)c1ccccc1S2,26.6 µM (active),inactive,inactive,inactive,inactive,–,inactive,inactive,inactive,inactive
COc1ccc(CCNC[C@H](O)c2ccc(O)cc2)cc1OC,inactive,inactive,inactive,inactive,inactive,–,inactive,inactive,inactive,inactive
CCOC(=O)O[C@]1(C(=O)COC(=O)CC)CC[C@H]2[C@@H]3CCC4=CC(=O)C=C[C@]4(C)[C@H]3[C@@H](O)C[C@@]21C,inactive,inactive,inactive,inactive,inactive,–,inactive,inactive,inactive,inactive
OC[C@H]1O[C@@H](O[C@H]2[C@H](O)[C@@H](O)[C@H](O)O[C@@H]2CO)[C@H](O)[C@@H](O)[C@@H]1O,inactive,inactive,inactive,inactive,inactive,–,inactive,inactive,inactive,inactive
C[C@@](Cc1ccc(O)c(O)c1)(NN)C(=O)O,inactive,inactive,inactive,inactive,inactive,–,inactive,inactive,inactive,inactive
CC[C@H]1NC(=O)[C@@H](NC(=O)c2ncccc2O)[C@@H](C)OC(=O)[C@H](c2ccccc2)NC(=O)[C@@H]2CC(=O)CCN2C(=O)[C@H](Cc2ccccc2)N(C)C(=O)[C@@H]2CCCN2C1=O,inactive,inactive,inactive,inactive,inactive,–,inactive,inactive,inactive,inactive
C/C=C1\NC(=O)[C@H]2CSSCC/C=C/[C@H](CC(=O)N[C@H](C(C)C)C(=O)N2)OC(=O)C(C(C)C)NC1=O (stereo partly specified),7.5 µM (active),0.0094 µM (active),1.5 µM (active),7.5 µM (active),inactive,–,inactive,inactive,inactive,inactive
CCOC(=O)C1=C[C@@H](OC(CC)CC)[C@H](NC(C)=O)[C@@H](N)C1,inactive,inactive,inactive,inactive,inactive,–,inactive,inactive,inactive,inactive
CC[C@H](CC[C@@H](C)[C@H]1CC[C@H]2[C@@H]3CC=C4C[C@@H](O)CC[C@]4(C)[C@H]3CC[C@]12C)C(C)C,inactive,inactive,inactive,inactive,inactive,–,inactive,inactive,inactive,inactive
O=C(O)CCC/C=C\C[C@@H]1[C@@H](/C=C/[C@@H](O)COc2cccc(Cl)c2)[C@H](O)C[C@@H]1O,inactive,inactive,inactive,inactive,inactive,–,inactive,inactive,inactive,inactive
CCCC(=O)N1CCCN(c2nc(N)c3cc(OC)c(OC)cc3n2)CC1,inactive,inactive,inactive,inactive,inactive,–,inactive,inactive,inactive,inactive
CCOC(=O)c1cc(-c2ccccc2)nc2ccc(C)cc12,inactive,inactive,inactive,inactive,inactive,–,inactive,inactive,inactive,inactive
NC(=O)c1ccc[n+]([C@@H]2O[C@H](COP(=O)([O-])OP(=O)(O)OC[C@H]3O[C@@H](n4cnc5c(N)ncnc54)[C@H](O)[C@@H]3O)[C@@H](O)[C@H]2O)c1,inactive,inactive,inactive,inactive,inactive,–,inactive,inactive,inactive,inactive
CC(=O)N[C@@H]1C(O[C@H]2O[C@H](C(=O)O)C(O)[C@H](O)[C@H]2O)[C@H](O)[C@@H](CO)O[C@H]1O[C@@H]1C(C(=O)O)O[C@@H](O[C@H]2[C@H](O)[C@@H](CO)OC(O)[C@@H]2NC(C)=O)[C@H](O)[C@H]1O (stereo partly specified),inactive,inactive,inactive,inactive,inactive,–,inactive,inactive,inactive,inactive
CC[C@@H](C(=O)O)[C@@H]1O[C@@H]([C@@H](C)[C@H](O)[C@H](C)C(=O)[C@H](CC)[C@H]2O[C@]3(C=C[C@@H](O)[C@]4(CC[C@@](C)([C@H]5CC[C@](O)(CC)[C@H](C)O5)O4)O3)[C@H](C)C[C@@H]2C)[C@@H](C)C[C@@H]1C,3.76 µM (active),inactive,inactive,1.88 µM (active),inactive,–,inactive,inactive,inactive,inactive
Cc1ccccc1OCC(O)CNCCOc1ccc(C(N)=O)cc1 (stereo unspecified),inactive,inactive,inactive,inactive,inactive,–,inactive,inactive,inactive,inactive
